Assay outcomes as filed in PubChem BioAssay.
Rows were chosen to be rich in hits. Some 3.5% of all compounds tested hit in one or more screens of this group.
MITF inh: human MITF inhibition, primary screen; O75030; AlphaScreen MITF homodimerization, bead proximity signal; inhibition, % at 2.6 µM; hit rate 0.91% among 650,000; AID 1259374; in the data active = inhibition above about 50%;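 also: 0% = vehicle wells with protein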
FBW7 act: activators of human E3 ligase FBW7; Q969H0; AlphaScreen FBW7–phospho-cyclin E peptide binding, activator screen; normalized activity (activation), % at 26.1 µM; hit rate 0.13% among 650,000; in the data active = normalized activity above about 1.9%;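 also: purified mutant Fbw7 with reduced substrate affinity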
Target sequence (Q969H0 whole entry, looked up): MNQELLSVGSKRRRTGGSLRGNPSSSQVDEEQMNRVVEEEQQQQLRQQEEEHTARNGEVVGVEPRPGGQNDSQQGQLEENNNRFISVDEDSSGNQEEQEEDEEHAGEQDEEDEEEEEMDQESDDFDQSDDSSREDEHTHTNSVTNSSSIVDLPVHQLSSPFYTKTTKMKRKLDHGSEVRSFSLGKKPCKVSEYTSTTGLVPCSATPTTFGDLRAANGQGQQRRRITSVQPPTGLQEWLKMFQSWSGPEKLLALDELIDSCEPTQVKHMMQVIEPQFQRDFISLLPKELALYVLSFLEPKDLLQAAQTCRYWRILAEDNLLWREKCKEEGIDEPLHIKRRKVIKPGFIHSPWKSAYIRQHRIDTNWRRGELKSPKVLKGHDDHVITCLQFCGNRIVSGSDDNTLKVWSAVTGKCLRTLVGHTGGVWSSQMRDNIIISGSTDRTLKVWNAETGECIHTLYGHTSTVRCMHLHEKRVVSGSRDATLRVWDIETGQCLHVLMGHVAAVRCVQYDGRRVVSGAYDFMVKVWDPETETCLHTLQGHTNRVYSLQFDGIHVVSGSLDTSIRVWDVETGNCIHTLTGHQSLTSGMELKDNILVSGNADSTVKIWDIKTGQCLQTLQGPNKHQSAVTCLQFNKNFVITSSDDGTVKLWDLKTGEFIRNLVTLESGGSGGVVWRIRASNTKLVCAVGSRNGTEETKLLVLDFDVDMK
GPR151 ag: human GPR151 activation. activation, % at 11.2 µM. Q8TDV0. PathHunter beta-arrestin GPR151 cells, luminescence. hit rate 1% among 650,000; in the data active = activation above about 4.9%;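 also: 0% = median of compound wells and 100% = cells with positive control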
TEAD-YAP inh: TEAD-YAP interaction inhibition. HEK-TIYL cells, TEAD-Gal4/YAP UAS-luciferase luminescence. inhibition, % at 9.12 µM. hit rate 1.4% among 640,000; in the data active = inhibition above about 32%;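 also: 0% = median of test compound wells and 100% = reference inhibitor wells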
GPR151 confirm: confirmation of human GPR151 activators; shares compounds with GPR151 ag; GPR151 PathHunter beta-arrestin cells, luminescence, 90 min; % of EA-reagent control over plate median; activation, % at 11.2 µM; 6,700 tested, under 10 active;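 active = mean percent activation across replicates above the confirmation screen cutoff of 4.91%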
GPR119 ag: GPR119 activation, counter-screen for GPR151 activators; activation, % at 11.2 µM; hit rate 0.3% among 6,700; GPR119 PathHunter beta-arrestin cells, luminescence, 90 min; 0 = compound-well median, 100 = enzyme-acceptor control; shares compounds with GPR151 ag; AID 1508611;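 active = mean percent activation in the counterscreen above 29.09%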;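 also: counterscreen on off-target GPR119 to flag nonselective hits from the GPR151 activator screen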
The depositor's hits bear a star.

For COc1ccccc1-c1c(C)nn2c(NCc3ccccc3)cc(C)nc12 the results were MITF inh 11, FBW7 act 0, GPR151 ag -1 and TEAD-YAP inh 1.
`COc1cccc(CN2CCC(=O)N(Cc3ccccn3)CC2)c1` gave MITF inh 15, FBW7 act 0, GPR151 ag 0 and TEAD-YAP inh 12.
For CCOC(=O)Nc1nnc(Cc2ccc(Cl)c(Cl)c2)s1 the results were MITF inh 15, FBW7 act 0, GPR151 ag 5.8*, TEAD-YAP inh 0, GPR151 confirm 1 and GPR119 ag -4.
Screening COc1ccc(Cl)cc1NS(=O)(=O)c1ccc(F)cc1 returned MITF inh -13, FBW7 act 0, GPR151 ag -1 and TEAD-YAP inh -10.
O=C(NC1CC1)c1cnc(NCCCN2CCCC2=O)s1 was read as MITF inh 3, FBW7 act 0, GPR151 ag 6.0*, TEAD-YAP inh 2, GPR151 confirm 0 and GPR119 ag -5.
`COc1ccc(CN2CCNC(=O)C2CC(=O)NCCc2ccc(Cl)cc2)cc1OC` (centres undefined) gave MITF inh 12, FBW7 act 0, GPR151 ag 0 and TEAD-YAP inh 10.
CC(C)(CO)CNC(=O)C1CC(Cc2ccc(F)cc2)=NO1 (centres undefined) was read as MITF inh 17, FBW7 act 0, GPR151 ag 0 and TEAD-YAP inh 1.
Screening O=c1c2ccccc2c2ccccc2c(=O)n1-c1ccc(OC(F)(F)F)cc1 returned MITF inh 10, FBW7 act 0, GPR151 ag 5.1*, TEAD-YAP inh 6, GPR151 confirm -1 and GPR119 ag -10.
CCCCn1c(SCC(N)=O)nnc1-c1cccs1 was read as MITF inh 0, FBW7 act 0, GPR151 ag 1 and TEAD-YAP inh 13.
O=S1(=O)N=C(Nc2nnc(SCc3ccccc3Cl)s2)c2ccccc21 was read as MITF inh -1, FBW7 act 0, GPR151 ag -1 and TEAD-YAP inh 2.
For Cc1ccc2nc(Cl)c3cc(C(=O)N=C4NC(=O)CN4C)sc3c2c1 the results were MITF inh 0, FBW7 act 0, GPR151 ag 6.1*, TEAD-YAP inh 2, GPR151 confirm 0 and GPR119 ag 4.
Screening COc1ccc(F)cc1S(=O)(=O)N1CCN(CC(=O)c2ccco2)CC1 returned MITF inh 48, FBW7 act 0, GPR151 ag -1 and TEAD-YAP inh -11.
For CCOC(=O)CN1C(=O)C2(OCCCO2)c2cc(C)ccc21 the results were MITF inh 5, FBW7 act 0, GPR151 ag 5.7*, TEAD-YAP inh 6, GPR151 confirm 1 and GPR119 ag -1.
Screening CCc1ccc(-c2cn3cc(C)ccc3n2)cc1 returned MITF inh -104, FBW7 act 0, GPR151 ag -2 and TEAD-YAP inh -1.
CCn1c(=NC(=O)c2ccco2)sc2cc3c(cc21)OCCO3 was read as MITF inh 3, FBW7 act 1, GPR151 ag 5.7*, TEAD-YAP inh -32, GPR151 confirm -1 and GPR119 ag -8.
Screening COc1cccc(CN2CCN(C(=O)c3cc(Br)cs3)CC2)c1 returned MITF inh -2, FBW7 act 0, GPR151 ag 5.8*, TEAD-YAP inh -2, GPR151 confirm 1 and GPR119 ag 11.
CC1=CCC2C(=O)N(C(C)c3ccccc3)C(=O)C2C1 (centres undefined) was read as MITF inh -7, FBW7 act 0, GPR151 ag 7.5*, TEAD-YAP inh 1, GPR151 confirm -1 and GPR119 ag -7.
For COc1ccc(/C(N)=N/OC(=O)c2cc(Cl)ccc2OC)cc1 the results were MITF inh 7, FBW7 act 0, GPR151 ag 6.8*, TEAD-YAP inh 7, GPR151 confirm 0 and GPR119 ag -1.
Cc1ccc(OCC(=O)OCc2c(C)noc2C)cc1C was read as MITF inh -3, FBW7 act 0, GPR151 ag 8.0*, TEAD-YAP inh 7, GPR151 confirm 0 and GPR119 ag 4.
`CCC(=O)N1c2ccccc2NC2=C(C(=O)CC(C)(C)C2)C1c1ccc(Cl)cc1` (centres undefined) gave MITF inh 0, FBW7 act 0, GPR151 ag 5.1*, TEAD-YAP inh 10, GPR151 confirm 0 and GPR119 ag -17.
For CN1CCN(C(=O)/C(=C/c2cccc3ccccc23)NC(=O)c2ccccc2)CC1 the results were MITF inh 5, FBW7 act 0, GPR151 ag 0 and TEAD-YAP inh -15.
CC(C)OCCCNC(=O)NC(=O)COc1ccc(F)c(Cl)c1 was read as MITF inh -6, FBW7 act 0, GPR151 ag -2 and TEAD-YAP inh 3.
COc1ccc(OC)c(CNCc2cccnc2)c1 was read as MITF inh -2, FBW7 act 0, GPR151 ag 0 and TEAD-YAP inh 2.
Cc1ccc(S(=O)(=O)NCC2(c3cccs3)CCOCC2)c(C)c1 was read as MITF inh 4, FBW7 act 0, GPR151 ag 7.3*, TEAD-YAP inh -1, GPR151 confirm 1 and GPR119 ag -6.
For Cc1ccc(C)c(OCCCNC(C)(C)C)c1C the results were MITF inh 13, FBW7 act 0, GPR151 ag 1 and TEAD-YAP inh 6.
For CC1CN(C(=O)CCC(=O)NC2CCCC2)c2ccccc2O1 (centres undefined) the results were MITF inh 5, FBW7 act 0, GPR151 ag 5.1*, TEAD-YAP inh -6, GPR151 confirm 0 and GPR119 ag -2.
Screening COc1cc(C2/C(=C(/O)c3ccc(Cl)cc3)C(=O)C(=O)N2CCO)ccc1O (centres undefined) returned MITF inh 12, FBW7 act 1, GPR151 ag -1 and TEAD-YAP inh 9.
Cn1cc(CN2CCCC(CNS(=O)(=O)c3cccc4cccnc34)C2)cn1 (centres undefined) was read as MITF inh 5, FBW7 act 0, GPR151 ag 8.1*, TEAD-YAP inh 1, GPR151 confirm 0 and GPR119 ag 1.
`CCN(CC)C(=O)C1CCCN(c2nc(Nc3ccc(NC(C)=O)cc3)c3ncn(CCN4CCCC4=O)c3n2)C1` (centres undefined) gave MITF inh -5, FBW7 act 0, GPR151 ag 6.4*, TEAD-YAP inh -1, GPR151 confirm 0 and GPR119 ag -8.
